Dicer processing = inhibitors of Dicer pre-microRNA processing, primary screen, biochemical, cat-ELCCA, chemiluminescence. Endoribonuclease Dicer (Homo sapiens), Q9UPY3. cat-ELCCA pre-miR-21 Dicer processing; stronger effect = higher value. z-score at 25 µM. 47,000 compounds, 6% hits. AID 1347074, 2019; in the data active = z-score above about 3, passing the limit was not always enough;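 also: plate controls were vehicle for no effect and no enzyme for full effect; higher signal means more uncleaved substrate so more Dicer inhibition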
Starred values were filed as active, the others as inactive. This is one part of a sample in which hits are shown more often than they occur.

SMILES	Dicer processing
C=CCOC(=O)C1=C(C)NC2=C(C(=O)CCC2)C1c1ccc(OC)c(OC)c1 (stereo not given)	-1.04
O=C(CSc1nc2ccccc2nc1N1CCOCC1)N1CCOCC1	4.94*
COc1cc(C2c3c(oc4ccccc4c3=O)C(=O)N2c2ccc(C)cn2)ccc1O (stereo not given)	4.32*
C[C@@H]1NC(=O)NC1=O	-0.78
Oc1c(C(Nc2ccccn2)c2ccccc2Cl)ccc2cccnc12 (stereo not given)	3.9*
Cc1ccc(C2c3c(oc4ccccc4c3=O)C(=O)N2c2ccccn2)cc1 (stereo not given)	0.91
CCCN1C(=O)C(O)(CC(=O)c2ccc(C)s2)c2ccccc21 (stereo not given)	-0.54
CC(=O)Nc1cc(N2CCOCC2)c(F)cc1[N+](=O)[O-]	-1.27
CCOC(=O)NNC(=S)Nc1ccccc1	1.56
COc1ccc(Br)cc1C1C(C(=O)OC2CCCCC2)=C(C)NC2=C1C(=O)CCC2 (stereo not given)	2.76
Cn1c(NC2CCCC2)nc2c1c(=O)n(Cc1ccc(F)cc1)c(=O)n2C	-2.25
Cc1csc2ncnc(N/N=C/c3ccc(C(F)(F)F)cc3)c12	0
COC(=O)c1ccc(COc2cc(C)cc(C)c2)o1	-0.02
Oc1cc2c(cc1C(c1ccc(C(F)(F)F)cc1)N1CCCC1)OCO2 (stereo not given)	1.19
Nc1nc2c(-c3ccccc3)c(C(F)(F)F)sc2s1	4.17*
O=C1CC(NCC2CCCO2)C(=O)N1c1ccc(F)cc1 (stereo not given)	-2.45
CCCN1C(=O)C(O)(CC(=O)c2c(C)n[nH]c2C)c2ccccc21 (stereo not given)	0.2
CN(Cc1ccccc1)S(=O)(=O)c1c(Cl)cc(C(F)(F)F)cc1Cl	-1.72
CC(C)(C)NC(=S)Nc1c(Cl)cc(Cl)cc1Cl	-0.67
Cc1ccccc1NC(=S)N1CC(C)OC(C)C1 (stereo not given)	-1.1
Clc1ccccc1CN1CCN(Cc2cccnc2)CC1	1.38
FC(F)(F)Oc1ccc(NC(=S)N2CCc3c([nH]c4ccccc34)C2C(F)(F)F)cc1 (stereo not given)	1.05
N#CCC(=O)Nc1ccccc1Oc1cc(Cl)ccc1Cl	0.92
COc1ccc(S(=O)(=O)N2CCN(Cc3cc(OC)ccc3OC)CC2)cc1	0.59
CC(O)CNC(=S)NC1CC2CCC1C2 (stereo not given)	-0.41
SMILES	Dicer processing
CSc1sc(C(=O)NC(C)(C)C)c(-c2ccc(Cl)cc2)c1C#N	-3.18
O=C1NC(c2ccccc2Cl)Nc2sc3c(c21)CCCC3 (stereo not given)	5.91*
COc1ccc(/C=C/c2sc(C)c(C)[n+]2C)cc1	-4.76
CC(C)(C)C(=O)O/N=C(/c1cccs1)C(C)(C)C	0.1
CN(C)/C=C1\CCCc2ccccc2C1=O	3.43*
COc1ccc2c(c1)c(=O)oc1cc3occ(-c4ccc(F)cc4)c3cc12	1.49
CCCS(=O)(=O)c1c(S(=O)(=O)CCC)c2ccccn2c1C(=O)OC	0.22
O=C(Oc1cc(Cl)cc(Cl)c1)c1cccc(C(F)(F)F)n1	0.17
CN(C)/C=C1\N=C(c2cccnc2Oc2ccc(Cl)cc2)OC1=O	18.8*
O=C(NCC1CC1)Nc1sccc1-n1cccc1	-3.01
CC12CC(=O)C3c4ccc(O)cc4CCC3C1CCC2O (stereo not given)	-0.89
Cc1sc2nc(-c3ccc(N4C(=O)CCC4=O)cc3)oc(=O)c2c1C	0.28
CC1(C(=O)O)C2C=CC3(CN(c4ccccc4)C(=O)C31)O2 (stereo not given)	5.33*
CCc1cc(C(=O)c2ccc(OC)cc2)c(NC(=O)Nc2ccc(F)cc2)s1	0.31
CCn1nc(C)cc1-c1nnc(SCC(=O)c2ccccc2)n1-c1ccc(Cl)cc1	0.3
Cc1cc(C)c2c(c1)-c1cc(C)nn1C(c1ccc(N3CCOCC3)cc1)N2 (stereo not given)	-1.64
Cc1nc(N2CCCC2)ncc1S(=O)(=O)c1ccc(Cl)cc1	10.7
CN(Cc1ccc(-n2cccn2)cc1)C(=O)c1cnn2c(C(F)(F)F)cc(-c3ccco3)nc12	1.12
CC(C)Cc1nc2sc3c(NCC4CCCO4)ncnc3c2c2c1COC(C)(C)C2 (stereo not given)	0.39
O=C1SCCC1NS(=O)(=O)c1ccc(F)cc1Cl (stereo not given)	-1.13
O=C(O)CCCNC1=NCCS1	-1.52
OC(COc1ccc2oc3c(c2c1)CCCC3)CN1CCN(c2ccccc2)CC1 (stereo not given)	3.12*
Cn1nc(-c2ccccc2)cc1NC(=O)Nc1ccc(C(C)(C)C)cc1	1.02
O=C1CC(c2ccccc2Cl)Nc2ccc3ccccc3c21 (stereo not given)	1.82
CCOc1ccc(NC(=S)NC(c2ccccc2)c2ccccc2)cc1	-0.48
SMILES	Dicer processing
COc1ccc2c(=O)c(Oc3ccccc3Br)coc2c1	4.66*
CC1(C)CC(=O)C(C=Nc2cc(C(F)(F)F)cc(C(F)(F)F)c2)=C(O)C1	-2.23
COc1cc(C2NC(=O)c3c(sc4c3CCCC4)N2)cc(OC)c1OC (stereo not given)	-0.42
CN1C=CC=C/C1=C1\N=C(c2ccccc2)OC1=O	-0.78
N#Cc1c(C(F)(F)F)cc(-c2cccnc2)[nH]c1=O	-0.58
COc1cccc(-c2nc(-c3ccc(Cl)cc3)no2)c1OC	0.41
COc1ccccc1-c1c(C(F)(F)F)oc2c(CN3CCCC3)c(O)ccc2c1=O	2.4
C/C=C/C(=O)N(CC)c1ccccc1C	3.57*
COCCNC(=O)c1nn2c(C(F)(F)F)c3c(nc2c1Cl)-c1ccccc1CC3	4.73*
C=CCOc1ccc2[nH]c(C)c(C(=O)OCC)c2c1	-0.95
O=S1(=O)C=CC(Sc2nnc[nH]2)C1 (stereo not given)	-0.49
Cc1cc(C)nc(NC(=O)CN2C(=O)C3CCCCC3C2=O)n1 (stereo not given)	1.6
CSc1scc(NC(=O)Nc2ccc(OC(F)(F)F)cc2)c1S(=O)(=O)C(C)C	0.88
CCOC(=O)C1CN(C2CCCCC2)C(=O)C1=O (stereo not given)	5.1*
CCOc1cc(C2Nc3ccccc3-c3nc4ccccc4n32)ccc1O (stereo not given)	1.45
O=C1COCC(=O)N1CCc1c[nH]c2ccccc12	-1.21
Cc1cc(C)c2nc(-c3ccc(C(F)(F)F)cc3)oc(=O)c2c1	-1.29
COc1ccc(C2Nc3ccc4ccccc4c3C3=C2C(=O)CC(C)(C)C3)c(OC)c1 (stereo not given)	0.92
Cc1ncc(CNS(=O)(=O)c2ccccc2C(F)(F)F)c(N)n1	-1.27
Cc1ccc2c(c1)-c1cc(C)nn1C(c1ccccc1O)N2 (stereo not given)	-0.25
COc1ccc(CN2CCN(Cc3cc(Br)ccc3O)CC2)c(OC)c1	4.53*
COc1ccc(NC(=O)Nc2nnc(-c3ccncc3)s2)cc1	4.18*
COc1ccc(-c2cc(=O)c3c(=O)n(-c4ccccc4)[nH]c3[nH]2)cc1	-1
N#Cc1c(C(F)(F)F)cc(-c2cccs2)nc1OCC(=O)c1ccccc1	-0.46
CCCc1cc(=O)[nH]c(SCc2ccccc2Cl)n1	-3.85
SMILES	Dicer processing
COc1ccc(OC)c(Sc2ccc(C(F)(F)F)cc2[N+](=O)[O-])c1	7.84*
Clc1ccccc1OCCSc1nc2ccccc2[nH]1	0.11
CC(C)Oc1ccc(C2Nc3ccccc3NC3=C2C(=O)CC(C)(C)C3)cc1 (stereo not given)	-1.89
CCSc1nnc(NC(=O)c2cccc(C(=O)OC)n2)s1	1.3
CCCNC(=O)NNC(=O)C(C)n1nnc(-c2cc(C(F)(F)F)cc(C(F)(F)F)c2)n1 (stereo not given)	1.72
COc1ccccc1NC(=S)Nc1ccccn1	8.93
Cc1cc(=O)[nH]c(-c2ccc(C(N)=O)cc2)n1	0.87

High-throughput results as filed in PubChem BioAssay.
